Assay outcomes from PubChem.
PME-1 primary – blocks human protein phosphatase methylesterase 1; Q9Y570; recombinant PME-1, FP-Rh probe fluorescence polarization; inhibition, % at 5.9 µM; 0.53% of 320,000 active;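 active = inhibition above the campaign mean of all compounds plus 3 SD, cut at about 26% in these data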;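 note: competitive labeling of PME-1 active site by serine hydrolase directed probe; 0% = PME-1 with DMSO and 100% = wells lacking PME-1 enzyme; inhibitors block probe labeling so polarization falls and inhibition rises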
LYPLA1 inh – LYPLA1 (human) inhibition in PME1 counter-screen. O75608. recombinant LYPLA1, FP-Rh probe fluorescence polarization. AID 2174. inhibition, % at 5.9 µM. 0.16% of 320,000 active;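 active = inhibition above the mean of all tested compounds plus 3 SD, set per campaign, cut at about 14% in these data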;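 note: inhibitors block serine hydrolase probe labeling of LYPLA1 so polarization falls; 0% = enzyme with DMSO and 100% = wells lacking LYPLA1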
GSTO1 counter – GSTO1 inhibition, counter-screen for RBBP9 inhibitors; P78417; recombinant GSTO1, activity-based probe fluorescence polarization; inhibition, % at 5.96 µM; 1.1% of 300,000 active; AID 1974;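 active = inhibition above the campaign mean inhibition plus 3 SD, cut at about 35% in these data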;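 note: 0% = GSTO1-1 with DMSO and 100% = wells lacking GSTO1-1 enzyme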
Target sequence (P78417 whole entry, looked up): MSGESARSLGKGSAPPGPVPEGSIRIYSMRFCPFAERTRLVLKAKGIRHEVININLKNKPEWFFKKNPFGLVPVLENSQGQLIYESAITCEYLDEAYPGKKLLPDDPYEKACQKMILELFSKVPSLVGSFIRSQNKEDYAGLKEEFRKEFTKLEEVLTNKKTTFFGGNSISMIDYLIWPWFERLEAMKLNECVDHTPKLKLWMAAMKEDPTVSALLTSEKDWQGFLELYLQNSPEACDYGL
PREPL inhibitor – human PREPL enzyme inhibition; Q4J6C6; recombinant PREPL, fluorescence polarization activity-based probe; inhibition, % at 5.96 µM; 0.68% of 320,000 active; AID 2751; in the data active = inhibition above about 43%;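 note: 0% = enzyme with DMSO and 100% = wells lacking enzyme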
Fam108B counter – blocks mouse Fam108B hydrolase in RBBP9 counter-screen; AID 1947; inhibition, % at 9.51 µM; 0.33% of 300,000 active; recombinant Fam108B, FP-Rh probe fluorescence polarization;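 active = inhibition above the screen mean inhibition plus 3 SD, computed separately per campaign, cut at about 18% in these data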;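 note: inhibitors lower polarization as less probe binds the enzyme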
LYPLA2 counter – blocks human lysophospholipase 2, a PME1 counter-screen | O95372 | recombinant LYPLA2, FP-Rh probe fluorescence polarization | inhibition, % at 5.9 µM | 0.38% of 320,000 active;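 active = inhibition above the screen-wide mean plus 3 SD, limit set per campaign, cut at about 26% in these data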;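 note: 0% = LYPLA2 with DMSO and 100% = wells lacking LYPLA2 enzyme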
Target sequence (O95372 whole entry, looked up): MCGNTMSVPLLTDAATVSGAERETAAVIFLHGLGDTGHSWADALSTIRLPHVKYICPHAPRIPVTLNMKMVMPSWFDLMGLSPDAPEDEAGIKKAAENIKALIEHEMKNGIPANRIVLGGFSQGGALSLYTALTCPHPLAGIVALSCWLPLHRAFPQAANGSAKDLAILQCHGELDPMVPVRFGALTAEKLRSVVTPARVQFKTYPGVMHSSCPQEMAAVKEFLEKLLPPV
Active calls of the source: *; . = no result given; ! = not active in a repeat. Sampled rows, rich in hits. Any-hit rate of the full collection: about 1.9%.

SMILES	PME-1 primary	LYPLA1 inh	GSTO1 counter	PREPL inhibitor	Fam108B counter	LYPLA2 counter
CCOc1ccc2c(c1)sc(N)[n+]2Cc1cc(C)cc2cccnc12	12	0	3	-12	1	35*
CC(=O)N1CCN(c2ccc(NC(=S)NC(=O)COc3ccc(C(C)(C)C)cc3)cc2)CC1	40*	1	-1	36	0	12
CCc1cc[n+](-c2nc3ccccc3nc2[N-]S(=O)(=O)c2ccc(Br)s2)cc1	10	-8	0	8	-6	-5
CCOC(=O)c1ccc(NC(=O)Nc2ccc3c4c(cccc24)C(=O)N3CC)cc1	28*	-6	0	7	-4	-7
Cc1ccc2c(c1)Oc1ccc(NC(=O)CCl)cc1C(=O)N2	-8	-3	92*	-9	-24	-2
CCCCOCCCNS(=O)(=O)c1ccccc1	-7	3	5	4	3	9
CN(CC(=O)Nc1ccc(Cl)c(S(=O)(=O)N2CCOCC2)c1)C(=O)c1ccc(C#N)cc1	3	0	.	13	.	3
COc1ccc2c(c1)C(=O)C(=O)N2CCS(=O)(=O)c1ccccc1	0	7	6	-4	1	12
Cc1cccnc1NC(=O)C(C)N1C(=O)c2ccccc2C1=O (stereo not given)	-3	2	6	0	0	2
COc1ccc(CNC[C@H]2O[C@@H](n3cnc4c(N)ncnc43)[C@H](O)[C@@H]2O)cc1OC	.	.	.	8	.	.
COc1ccc(CCCCCCOCc2ccccc2)cc1	1	-1	.	11	.	1
Cc1c(C#N)c(NC(=O)CCl)n(Cc2cccs2)c1C	3	4	87*	8	1	4
O=C(c1cccs1)N1CCC(c2nc3c(nnn3Cc3ccccc3Cl)c(=O)[nH]2)CC1	28*	0	-2	3	-1	0
C[C@H](CCC(=O)O)[C@H]1CC[C@H]2[C@@H]3[C@H](O)C[C@@H]4C[C@H](O)CC[C@]4(C)[C@H]3CC[C@]12C	-7	1	8	9	0	0
O=C(CN1C(=O)NC2(CCCCCCC2)C1=O)Nc1c(Cl)cccc1Cl	.	.	.	2	.	.
CCN(CC)c1ccc(NC(=O)CN2CCN(S(=O)(=O)c3cc(Cl)ccc3OC)CC2)cc1	3	-1	5	72*	3	11
CCCCN1CC(=O)N2[C@H]3c4cc(C)ccc4OC[C@@H]3[C@H](C(=O)OCC)[C@]2(C)C1=O	10	3	.	-1	.	-5
Cc1ccc(-c2nc(Nc3ccccc3)n[nH]2)cc1	41*	-1	-5	23	0	-3
CC(C)N1CC=C2C(C#N)=C(N)C(C#N)(C#N)[C@H](c3ccoc3)[C@H]2C1	15	5	64*	41	5	4
CN(c1ccccc1)S(=O)(=O)c1cccc(C(=O)NCCc2ccc(O)c(O)c2)c1	4	-1	39*	10	-1	7
COc1ccc(Cc2nnc(NC(=O)Cc3cccs3)s2)cc1OC	2	-3	37*	-17	16	-8
CCOc1ccc(-c2c(=O)n(OCC)c3ccccc3[n+]2[O-])cc1	2	0	10	7	-3	9
CCC[C@H]1NC(=O)[C@H](C)N(C)C(=O)C(C)(C)C(=O)C(C)NC(=O)[C@H](Cc2ccc(OC)cc2)N(C)C(=O)[C@H](C(C)C)N(C)C(=O)CNC(=O)[C@H](CC(C)C)N(C)C(=O)CNC(=O)[C@H]([C@@H](C)CC)OC(=O)[C@H]1C (stereo not given in full)	.	.	.	9	.	.
O=C(CCc1ccccc1)NC1(Cc2ccccc2)CCN(CCCc2ccccc2)C1=O (stereo not given)	0	2	.	-1	.	7
c1ccc2c(c1)OCCc1c-2[nH]c2ccccc12	33*	0	8	21	2	0
SMILES	PME-1 primary	LYPLA1 inh	GSTO1 counter	PREPL inhibitor	Fam108B counter	LYPLA2 counter
CC1CCC(NC(=O)C2CCN(C(=O)Nc3ccccc3)CC2)CC1 (stereo not given)	-1	-1	.	-1	.	2
Cc1[nH]c(N=Nc2ccccc2)nc1N=Nc1ccccc1	76*	-3	-57	18	16	-5
COc1cccc2c1C(=O)C=C(C)C2=O	4	1	40*	3	0	-3
CC(O)c1cc2c(s1)c1cnn(Cc3ccccc3F)c(=O)c1n2C (stereo not given)	.	.	.	3	.	.
COC(=O)N1C(=O)[C@](CC(C)C)(c2ccccc2)N1C(=O)OC	28*	0	0	7	6	5
O=C(c1cc2nc(-c3ccc(F)cc3)cc(C(F)(F)F)n2n1)N1CCCCC1c1cccnc1 (stereo not given)	5	4	2	-2	-5	0
Cc1ccc(CNC(=O)c2ccccc2NC(=O)CSc2nnnn2C)cc1	-1	3	37*	3	6	-1
CN(Cc1ccccc1)C(=O)c1ccc(NC(=O)Cc2ccc([N+](=O)[O-])cc2)cc1	.	.	.	-10	.	.
CC1CCN(C(=O)Cn2c(=O)n(Cc3ccco3)c(=O)c3sccc32)CC1	-1	-1	4	-3	-3	1
COCCNC(=O)C1CCCN(S(=O)(=O)c2ccc3c(c2)CC(C)N3C(=O)C2CC2)C1 (stereo not given)	-6	6	0	3	0	0
CC1(OC(=O)C2CCCC2)C(=O)C=C2C=C(c3ccsc3)N(Cc3ccccc3)C=C2C1=O (stereo not given)	1	3	12	38	0	10
COCc1c(C(=O)N/N=C/c2c[nH]c3ccccc23)nnn1-c1nonc1N	2	2	-2	12	1	5
CCn1c2ccccc2c2cc(NC(=O)c3cc(OC)cc(OC)c3)ccc21	8	-8	-4	7	5	-8
CC(C)(C)c1ccc(NS(=O)(=O)c2ccc(N)cc2)cc1	1	-5	36*	1	0	0
Cc1ccc(-c2c(C(=O)N/N=C/c3c[nH]c4ccccc34)nnn2-c2nonc2N)cc1	27*	-8	2	20	8	7
c1ccc(-c2nnc(-c3ccccn3)nc2NC2CCCCC2)cc1	1	2	7	86*	1	4
O=[N+]([O-])c1ccc(N2CCN(C(=S)NCc3ccc(Cl)cc3)CC2)cc1	-18	-3	-26	-83	-7	28*
CCOC(=O)C(C)(C)N(Cc1ccc(Cl)cc1)S(=O)(=O)c1ccc(Cl)c([N+](=O)[O-])c1	0	0	65*	2	2	3
O=C(CSc1nnc(CNc2ccccc2)o1)N1CCc2ccccc21	-1	-3	14	9	4	0
CC(=O)c1sc(NC(=O)C2CCCN2S(=O)(=O)c2ccccc2F)nc1C (stereo not given)	-5	0	.	-1	.	-5
CC1(C)CC(O)CC(C)(C)N1CC(O)COCCOc1ccc(Br)cc1 (stereo not given)	-9	-2	35*	43	-1	-7
CC(=O)Nc1ccc(S(=O)(=O)Nc2ccccc2C(=O)N2CCCC2)cc1	10	-2	-5	-5	-2	-4
O=S1(=O)c2ccccc2N=NN1Cc1ccc(Cl)c(Cl)c1	3	1	35*	-2	0	1
Cc1cc(C)nc(Nc2cccc(C(F)(F)F)c2)n1	3	-1	36*	-11	-3	5
CCOc1ccc(S(=O)(=O)N2CCC(C(=O)NCC3CCCO3)CC2)cc1C (stereo not given)	1	-1	-1	5	-1	1
